# According to PubChem BioAssay (Tox21):
# A number with no mark means an inactive call. Calls come from the whole dose curve; as a rule, active = well fitted curve in the direction sought with a large enough effect in the repeat runs; inconclusive = weak or mixed curves; inactive = flat fitted curve, though single readings scatter.
# Test: qHTS assay to test for compound auto fluorescence at 535 nm (green) in HEK293 cells (AID 720680)
# Settings: green autofluorescence 485/535 nm; series mostly up to 91.3 µM; fluorescence, % of fluorescein: at the top concentration
# Text: U.S. Tox21 Program National Center for Advancing Translational Sciences [NCATS] NIH Chemical Genomics Center [NCGC] U.S. Environmental Protection Agency [EPA] National Institutes of Environmental Health Sciences [NIEHS] National Toxicology Program [NTP] U.S. Food and Drug Administration [FDA] Tox21 Assay Overview: Compound auto fluorescence often interferes with screening of the compound library against various biological targets and signaling pathways. Some of these compounds may have fluorophoric properties. Such properties may interfere with the assay outputs resulting in false positives and/or negatives. To decrease such complications and ensure the compound activities are relevant in terms of biological response, the Tox21 10K compound library was screened for auto fluorescence. From the fluorophores used as reporter signals in our screening assays, the auto fluorescence equivalencies of compounds against three fluorophores have been evaluated: Triamterene, Fluorescein and Rose Bengal sodium for blue, green and red fluorescence, respectively. The fluorescence intensities were measured using Excitation/Emission wavelengths at 405/460nm, 485/535nm and 540/590nm for blue, green and red labels, respectively. This assay includes the green fluorescence data.
# Tox21 Assay Protocol Summary: 2,000 HEK293 cells in 5 uL of culture medium containing 10% dialyzed FBS per well were dispensed into black wall/clear bottom 1536-well plates using a Multidrop Combi Dispenser (Thermo Scientific). The assay plates were incubated for 4-5 hr at 37C to allow cell attachment to the well bottom, followed by the transfer of 23 nL compound or DMSO vehicle by a pintool work station (Kalypsys, San Diego, CA). After the assay plates were incubated overnight at 37C and 5% CO2, fluorescence intensities in the assay plates were measured by an Envision (PerkinElmer, Shelton, CT) plate reader using three labels for measuring blue, green and red fluorescence at […] 460, 535 and 590nm respectively.
# % is set by controls: 0 for no effect and ±100 for the full control effect.
row,Compound,"fluorescence, % of fluorescein"
1,Cc1ncc([N+](=O)[O-])n1CC(C)O (stereo not given),-0.0493% [at 46 µM]
2,[O]=[Mo](=[O])=[O],-0.0315% [at 18.6 µM]
3,CCCC(CC)c1ccccc1 (stereo not given),0.108%
4,COc1c2occc2c(OC)c2c(=O)cc(C)oc12,-0.0108% [at 18.6 µM]
5,CC(N)CCCC(C)(C)O (stereo not given),-0.0023% [at 46 µM]
6,CCC[C@@H]1C[C@@H](C(=O)N[C@@H]([C@H]2O[C@H](SC)[C@H](O)[C@@H](O)[C@H]2O)[C@@H](C)O)N(C)C1,-0.267% [at 46 µM]
7,COC(=O)c1cc(Cl)cc(Cl)c1,-0.002%
8,O=C[O][Al]([O]C=O)[O]C=O,0.0273%
9,CC(C)C1OCCN1CCOC(=O)NCCCCCCNC(=O)OCCN1CCOC1C(C)C (stereo not given),-0.0403%
10,CCC(=O)CC,0.0834%
11,O=Cc1cc2ccccc2o1,0.0068%
12,CCC(=O)c1c(O)cc(O)cc1O,0.0966% [at 46 µM]
13,CCCSSCCC,0.0144%
14,C#CCN[C@@H]1CCc2ccccc21,-0.0119% [at 46 µM]
15,C=CCCCCCCCCC(=O)OCCCC,0.0264%
16,COc1ccc(CCO)cc1,0.101%
17,C[Si]1(C)O[Si](C)(C)O[Si](C)(C)O[Si](C)(C)O[Si](C)(C)O1,0.123%
18,O/N=C/C=N/O,-0.0201%
19,CNCCS(=O)(=O)O,0.222%
20,N#Cc1ccccc1O,-0.0454%

row,Compound,"fluorescence, % of fluorescein"
1,COC(=O)/C=C\C(=O)O,0.0621%
2,Cc1ccccc1C(N)=O,-0.172%
3,CC(Oc1cc(Cl)ccc1Cl)C(=O)O (stereo not given),-0.121%
4,OC[C@H]1O[C@@H](O[C@@H]2[C@@H](CO)O[C@](O)(CO)[C@H]2O)[C@H](O)[C@@H](O)[C@H]1O,0.0053% [at 46 µM]
5,OCC1CCC(CO)CC1 (stereo not given),0.0076%
6,CC(=O)OC(C)=O,0.0127% [at 95.7 µM]
7,CCC/C=C(\C=O)CC,-0.102%
8,CSc1cnccn1,0.0245%
9,CCOC(=O)CC1(C)OCC(C)O1 (stereo not given),0.0129%
10,CCCc1ccc(O)cc1,0.031%
11,CCCCOCC(C)O (stereo not given),-0.0227% [at 95.7 µM]
12,O=C(O)c1cc2ccccc2nc1C(=O)O,-0.263%
13,COP(=O)(O)OP(=O)(O)OC,0.0046%
14,CC1(C)Cc2cccc(N)c2O1,-0.0054%
15,CCCC(=O)OCCC(C)CCC=C(C)C (stereo not given),0.0227%
16,CC(=O)CC(=O)OC(C)(C)C,-0.0211%
17,CCCC(=O)OC/C=C(\C)CCC=C(C)C,-0.0117%
18,CC(C)(C)NC[C@H](O)COc1cccc2c1CCCC2=O,0.0019% [at 18.6 µM]
19,Cc1ccc(C(=O)O)cc1[N+](=O)[O-],-0.183%
20,CC(C)CCOC(=O)c1ccccc1,0.0131%
